From PubChem BioAssay
Active and inactive are the calls of the source. Unless noted, how the calls were made is not given here.

Legend:
[1] = compounds altering circadian rhythm period length – cell-based, LOPAC library, luminescence reporter (AID 2774); settings: circadian reporter cells, at 7 µM, actives lie on both sides;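 further: values are relative to mean of DMSO wells on each plate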
[2] = tested on: Hepatitis C virus NS3 helicase; assay: blockers of NS3h binding to ssDNA – biochemical, fluorescence polarization, LOPAC1280 library, primary screen (AID 687035; in the data active means inhibition above about 37%); settings: Purified HCV NS3 helicase, Cy5-dT15 ssDNA binding fluorescence polarization; stronger effect = higher value; concentration not given here
[3] = compounds altering Cy5-DNA-NS3h complex signal – biochemical, LOPAC1280, artefact control for HCV NS3 helicase inhibitor project (AID 687037); settings: Cy5-DNA-NS3h complex fluorescence interference counterscreen
[4] = viability loss with induced miR-34 in A549 – imaging, A549 dox-inducible miR-34, nuclei and caspase counts, primary screen (AID 1347080;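 active means compounds whose cell count with miR-34 switched on is under 0.7 times the count with it off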); settings: A549 miR-34 inducible, Hoechst nuclei count, 48 h
[5] = blockers of cellular phospholipid synthesis – cell-based, LOPAC library, screen 4, primary screen (AID 1347384); settings: animal cells, phospholipid biosynthesis inhibition screen; at 10 µM
[6] = galactose survival enhancers in mitochondrial complex I cybrids – cell-based, galactose medium, ATP luminescence, primary screen (AID 1645843;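 active means z-score of at least 1.8 in each of two replicates, scored against plate mean and spread of sample wells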;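 further: positive z means more ATP and so rescue of galactose-driven cybrid death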); settings: complex I mutant cybrid cells, 72 h, stronger effect = higher value
[7] = P. berghei load reduction in hepatocytes – cell-based, HepG2, luciferase luminescence, HepG2 viability, primary screen (AID 624349; in the data active means parasite load remaining mostly below about 12%, no sharp cut-off; inactive means mostly above about 10%;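 further: 100% = mean of DMSO negative control wells on the same plate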); settings: P. berghei liver stage in HepG2, luciferase luminescence, concentration not given here; parasite load remaining: stronger effect = lower value; viability: measured here: HepG2 viability without parasites
[8] = stronger effect = lower value, cell number ratio, induced over uninduced
[9] = measured here: relative caspase fold change +Dox/-Dox
[10] = measured here: total cells with miR-34 induction, stronger effect = lower value
[11] = measured here: total cells without miR-34 induction

OC1(c2ccc(Cl)cc2)CCN(Cc2c[nH]c3ccccc23)CC1
period change [1]: 0.165 h (inactive)
inhibition [2]: -8% (inactive)
fluorescence ratio (interference) [3]: 0.9 (inactive)
fold change [4, 8]: 1.01 (inactive)
fold change [4, 9]: 1.16
cell count [4, 10]: 7020
cell count [4, 11]: 6940
outcome [5]: inactive
z-score [6]: -0.735 (inactive)

COc1ccccc1N1CCN(CCN(C(=O)c2ccc(F)cc2)c2ccccn2)CC1
period change [1]: 0.22 h (inactive)
inhibition [2]: -4% (inactive)
fluorescence ratio (interference) [3]: 0.9 (inactive)
fold change [4, 8]: 1.08 (inactive)
fold change [4, 9]: 1.52
cell count [4, 10]: 10200
cell count [4, 11]: 9450
outcome [5]: inactive
z-score [6]: -0.25 (inactive)

CC(N)=O
period change [1]: -0.19 h (inactive)
inhibition [2]: 0% (inactive)
fluorescence ratio (interference) [3]: 0.9 (inactive)
fold change [4, 8]: 1.08 (inactive)
fold change [4, 9]: 1.34
cell count [4, 10]: 10600
cell count [4, 11]: 9870
outcome [5]: inactive
z-score [6]: 1.1 (inactive)

CN1CCc2ccccc2Cc2[nH]c3ccccc3c2CC1
period change [1]: -0.08 h (inactive)
inhibition [2]: -2% (inactive)
fluorescence ratio (interference) [3]: 1 (inactive)
fold change [4, 8]: 1.04 (inactive)
fold change [4, 9]: 0.882
cell count [4, 10]: 9860
cell count [4, 11]: 9460
outcome [5]: inactive
z-score [6]: -0.35 (inactive)

O=C(O)[C@H]1NCCC[C@H]1C(=O)O
period change [1]: 0.06 h (inactive)
inhibition [2]: -2% (inactive)
fluorescence ratio (interference) [3]: 1 (inactive)
fold change [4, 8]: 1.06 (inactive)
fold change [4, 9]: 2.09
cell count [4, 10]: 10400
cell count [4, 11]: 9820
outcome [5]: inactive
z-score [6]: 0.52 (inactive)

O=C(O)/C=C/c1cnc[nH]1
period change [1]: -0.135 h (inactive)
inhibition [2]: -2% (inactive)
fluorescence ratio (interference) [3]: 1 (inactive)
fold change [4, 8]: 1.01 (inactive)
fold change [4, 9]: 2.13
cell count [4, 10]: 10700
cell count [4, 11]: 10600
outcome [5]: inactive
z-score [6]: 0.495 (inactive)

N#Cc1cc([N+](=O)[O-])c2sc(C(N)=O)[n+]([O-])c2c1
parasite load remaining [7]: 32.2% (inactive)
viability [7]: 76.2%
inhibition [2]: -4% (inactive)
fluorescence ratio (interference) [3]: 1 (inactive)
fold change [4, 8]: 1.08 (inactive)
fold change [4, 9]: 1.61
cell count [4, 10]: 7220
cell count [4, 11]: 6660
outcome [5]: inactive
z-score [6]: -1.46 (inactive)

CC(=O)[C@H]1CCC2C3CC=C4C[C@@H](OS(=O)(=O)O)CC[C@]4(C)C3CC[C@@]21C (some centres not stated)
period change [1]: 0.02 h (inactive)
inhibition [2]: 1% (inactive)
fluorescence ratio (interference) [3]: 1 (inactive)
fold change [4, 8]: 0.987 (inactive)
fold change [4, 9]: 1.53
cell count [4, 10]: 10100
cell count [4, 11]: 10300
outcome [5]: inactive
z-score [6]: 2.2 (active)

O=C(Nc1cccc(C(=O)Nc2ccc(S(=O)(=O)O)c3cc(S(=O)(=O)O)cc(S(=O)(=O)O)c23)c1)Nc1cccc(C(=O)Nc2ccc(S(=O)(=O)O)c3cc(S(=O)(=O)O)cc(S(=O)(=O)O)c23)c1
period change [1]: -0.03 h (inactive)
inhibition [2]: 91% (active)
fluorescence ratio (interference) [3]: 1.1 (inactive)
fold change [4, 8]: 1.05 (inactive)
fold change [4, 9]: 0.567
cell count [4, 10]: 9650
cell count [4, 11]: 9220
outcome [5]: inactive
z-score [6]: 0.865 (inactive)

Nc1nc2c(nc(Br)n2C2OC3COP(=O)(O)O[C@@H]3C2O)c(=O)[nH]1 (some centres not stated)
period change [1]: -0.01 h (inactive)
inhibition [2]: -2% (inactive)
fluorescence ratio (interference) [3]: 1 (inactive)
fold change [4, 8]: 1.05 (inactive)
fold change [4, 9]: 1.74
cell count [4, 10]: 10000
cell count [4, 11]: 9530
outcome [5]: inactive
z-score [6]: 0.555 (inactive)

O=[N+]([O-])c1ccc(CNc2nc(NCc3cccc(C(F)(F)F)c3)nc3nc[nH]c23)cc1
parasite load remaining [7]: 41.7% (inactive)
viability [7]: 142%
fold change [4, 8]: 1.02 (inactive)
fold change [4, 9]: 2.13
cell count [4, 10]: 7880
cell count [4, 11]: 7740
outcome [5]: inactive
z-score [6]: -0.05 (inactive)

O=C(O)Cc1ccc(O)c(O)c1
period change [1]: -0.08 h (inactive)
inhibition [2]: -1% (inactive)
fluorescence ratio (interference) [3]: 1 (inactive)
fold change [4, 8]: 0.965 (inactive)
fold change [4, 9]: 1.22
cell count [4, 10]: 9890
cell count [4, 11]: 10200
outcome [5]: inactive
z-score [6]: -0.87 (inactive)

O=C(O)Cc1c[nH]c2ccc(O)cc12
period change [1]: -0.095 h (inactive)
inhibition [2]: -2% (inactive)
fluorescence ratio (interference) [3]: 1 (inactive)
fold change [4, 8]: 1.08 (inactive)
fold change [4, 9]: 0.669
cell count [4, 10]: 9930
cell count [4, 11]: 9210
outcome [5]: inactive
z-score [6]: 0.08 (inactive)

COc1cccc2c1[C@@H]1CN(CCCCn3c(=O)[nH]c4c(sc5ncc(-c6ccccc6)nc54)c3=O)C[C@@H]1CO2
period change [1]: -0.035 h (inactive)
inhibition [2]: -5% (inactive)
fluorescence ratio (interference) [3]: 0.9 (inactive)
fold change [4, 8]: 1.07 (inactive)
fold change [4, 9]: 1.42
cell count [4, 10]: 6250
cell count [4, 11]: 5860
outcome [5]: inactive
z-score [6]: -1.02 (inactive)

COc1ccc2c(c1)CCC1C2CC[C@@]2(C)C1CC[C@@H]2NCCCCCCN1C(=O)C=CC1=O (some centres not stated)
period change [1]: -0.255 h (inactive)
inhibition [2]: 5% (inactive)
fluorescence ratio (interference) [3]: 0.8 (active)
fold change [4, 8]: 1.05 (inactive)
fold change [4, 9]: 1.05
cell count [4, 10]: 9380
cell count [4, 11]: 8930
outcome [5]: inactive
z-score [6]: 0.035 (inactive)

CC(N)=NCCCC[C@@H](N)C(=O)O
period change [1]: 0.055 h (inactive)
inhibition [2]: -4% (inactive)
fluorescence ratio (interference) [3]: 0.9 (inactive)
fold change [4, 8]: 1.08 (inactive)
fold change [4, 9]: 1.26
cell count [4, 10]: 11400
cell count [4, 11]: 10600
outcome [5]: inactive
z-score [6]: 0.39 (inactive)

Fc1ccc(C(OCCCc2cnc[nH]2)c2ccc(F)cc2)cc1
period change [1]: 0.11 h (inactive)
inhibition [2]: -1% (inactive)
fluorescence ratio (interference) [3]: 1 (inactive)
fold change [4, 8]: 0.951 (inactive)
fold change [4, 9]: 0.647
cell count [4, 10]: 8620
cell count [4, 11]: 9060
outcome [5]: inactive
z-score [6]: -1.19 (inactive)

CCCOC(=O)c1c(-c2ccccc2)nc(CC)c(C(=O)SCC)c1CCC
period change [1]: -0.02 h (inactive)
inhibition [2]: -3% (inactive)
fluorescence ratio (interference) [3]: 1 (inactive)
fold change [4, 8]: 1.01 (inactive)
fold change [4, 9]: 0.935
cell count [4, 10]: 9020
cell count [4, 11]: 8910
outcome [5]: inactive
z-score [6]: -1.19 (inactive)
